# Source: PubChem BioAssay (several laboratories)
# HSV replic up = increases HSV replication in cells. maximum fold increase. HSV replication augmentation in cells, fold increase. actives 0.005% (n = 220,000). AID 1956; in the data active means maximum fold increase above about 1.5; inconclusive means no clear call, values can overlap the other calls; tested in PC3 cells
# Arbovirus inh = blocks arbovirus infection; arbovirus infection cell-based antiviral screen; actives 0.37% (n = 200,000); inhibition, % at 10 µM; in the data active means inhibition above about 30%
# Efa HMGR inh = inhibitors of class II HMG-CoA reductase from Enterococcus faecalis; purified E. faecalis HMGR, NADPH absorbance 340 nm kinetic; inhibition, % at 10 µM; actives 0.41% (n = 190,000);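 active means inhibition above a set limit, the median over all tested compounds plus 3 SD, cut at about 9.5% in these data; inconclusive means no clear call, values can overlap the other calls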;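 further: enzyme runs in reverse so mevalonate oxidation gives rising NADPH absorbance; 0% = complete reaction with DMSO and 100% = background rate lacking mevalonate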
# ROMK mod = modulates human ROMK potassium channel activity. P48048. Tet-inducible ROMK, thallium flux fluorescence; actives lie on both sides. actives 2% (n = 130,000). AID 1918. B-score at 10 µM;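 active means signal ratio slope over the read window, or its plate-corrected B-score, at least 3 SD from the plate mean, either direction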;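 further: B-score of the F/F0 ratio slope over 7 to 12 s after thallium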
# Target sequence (P48048 whole entry, looked up): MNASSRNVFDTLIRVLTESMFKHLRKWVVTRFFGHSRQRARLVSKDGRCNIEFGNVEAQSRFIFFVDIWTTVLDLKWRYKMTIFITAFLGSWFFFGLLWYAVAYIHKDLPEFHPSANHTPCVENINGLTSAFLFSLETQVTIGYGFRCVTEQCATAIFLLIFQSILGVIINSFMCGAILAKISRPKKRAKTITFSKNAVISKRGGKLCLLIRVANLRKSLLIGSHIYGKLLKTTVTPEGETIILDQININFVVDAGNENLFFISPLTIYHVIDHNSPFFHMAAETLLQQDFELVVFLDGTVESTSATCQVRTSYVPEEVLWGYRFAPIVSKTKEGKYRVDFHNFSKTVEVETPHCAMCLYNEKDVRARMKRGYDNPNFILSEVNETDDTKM
# m-calpain inh = blocks pig calpain II enzyme activity. purified calpain II, fluorogenic peptide substrate, 30 min. inhibition, % at 16 µM. actives 0.37% (n = 220,000). AID 1236;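 active means inhibition above about 50%, limit read from the data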
# ROMK hit retest = confirmation of human ROMK potassium channel modulators. shares compounds with ROMK mod. ROMK thallium flux, fluorescence ratio; stronger effect = lower value. normalized thallium flux (F/F0 slope) at 10 µM. actives 54% (n = 3,000). AID 1917;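 active means Flux at 10 µM at least 3 SD below or above vehicle control mean in one or both replicates; inconclusive means no clear call, values can overlap the other calls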
# The depositor's hits bear a star; i = inactive; u = inconclusive; x = not tested or not shown. This is a sample that favours compounds with a hit; in the whole collection about 2.1% have one here.
SMILES,HSV replic up,Arbovirus inh,Efa HMGR inh,ROMK mod,m-calpain inh,ROMK hit retest
CN(C)/C=C1\C(=O)N(c2ccc(Cl)cc2)CS1(=O)=O,i,2.7,-0.1,x,-13.3,x
O=C(O)c1ccc(COc2ccccc2/C=C2/NC(=O)N(c3cccc(Cl)c3)C2=O)cc1,i,12.5,0.5,x,-20.8,x
COc1ccc(NC(=O)CCN2CCN(S(=O)(=O)c3cc(Cl)ccc3OC)CC2)cc1,i,-4.2,0.9,-3.34*,-25.7,0.0607*
CCc1ccc2[nH]c(=O)c(CN(CCN(CC)CC)C(=S)NCc3ccco3)cc2c1,i,-10.9,-1.2,-3.26*,-1.0,0.0643*
COc1ccccc1/C=C/C=N/NC(=O)CC1C(=O)NN=C1C (configuration not stated),i,x,x,-11.3*,7.8,0.0766
Cc1ccc(C(=O)c2cc([N+](=O)[O-])ccc2N2CCCCC2)c(C)c1,i,-10.6,-2.7,2.71*,14.4,0.0833
COc1ccc(C(=O)c2cc([N+](=O)[O-])ccc2N2CCOCC2)cc1,i,-16.8,-4.7,5.61*,1.9,0.0906
CCCCCc1ccc(-c2ccc(=O)[nH]n2)cc1,x,-17.6,-4.3,-0.311,26.9,0.0716
CCn1c(C)cc(/C=C2/SC(=S)NC2=O)c1C,u,-4.6,2.8,x,19.8,x
COC(=O)c1ccccc1-c1ccc(C(c2c(C)[nH][nH]c2=O)c2c(C)[nH][nH]c2=O)o1,i,-10.5,-0.6,-3.82*,11.4,u
N#C/C(=C(/O)C(Cl)(Cl)Cl)c1nc2ccccc2[nH]1,i,x,x,-4.95*,7.4,0.045*
CCC(=O)Nc1cccc(C(=O)/C=C/c2ccccc2)c1,i,-39.7,-0.9,x,-23.8,x
O=[N+]([O-])c1cc(Oc2cccnc2)cc([N+](=O)[O-])c1,i,-15.5,-0.6,0.622,-4.1,x
Cc1ccc(C(=O)N/C(=C/c2ccc(-c3cc(C(F)(F)F)ccc3Cl)o2)C(=O)NCc2cccnc2)cc1,i,-15.9,-2.2,-0.951,-100.9,x
Cc1ccccc1CN(c1ccc(C(=O)NCc2ccccn2)cc1)S(C)(=O)=O,i,-3.7,-2.9,-0.834,-13.0,x
CC(=O)c1sc2nsc(SCCN3CCCCC3)c2c1N,i,x,x,x,5.2,0.0531*
Cc1ccnc(NC(=O)C(C)n2cc([N+](=O)[O-])cn2)c1 (configuration not stated),i,9.2,3.0,0.675,-149.8,x
Cc1nn(C)c(C(=O)Sc2cccc(Cl)c2)c1[N+](=O)[O-],i,x,x,-2.94*,-21.4,0.0645*
O=C(Cn1ncc2c3ccccc3n(Cc3ccc(F)cc3)c2c1=O)N1CCN(c2ncccn2)CC1,i,-3.1,-1.9,-2.87*,-221.5,0.0673*
O=C(/C=C/c1ccccc1)c1ccc2c(c1)OCO2,i,x,x,0.0461,-22.7,x
Cc1ccc(C2CC2C(=O)NNC(=S)Nc2cccc(C)c2)cc1 (configuration not stated),i,-8.5,-0.2,-2.04,-7.5,x
O=C(NCc1cccnc1)/C(=C/c1ccc(-c2ccc(Cl)cc2)o1)S(=O)(=O)c1ccccc1,i,-34.9,-2.7,x,-81.3,0.0553*
CCOC(=O)c1sc2nc3c(SCCC#N)cc(C(=O)c4cc(F)ccc4O)cn3c(=O)c2c1C,i,-16.2,0.5,-3.84*,-68.2,0.0703
CC/C(=N/Nc1cccc(C)c1)c1cnnc(SC)n1,i,-10.9,0.2,-4.11*,10.3,u
COc1ccc(C2=NOC(C(=O)NCc3ccco3)C2)cc1 (configuration not stated),i,-14.1,-7.1,3.89*,-3.6,u
SMILES,HSV replic up,Arbovirus inh,Efa HMGR inh,ROMK mod,m-calpain inh,ROMK hit retest
CC(=O)c1c(C)[nH]c(C(=O)Nc2nc(-c3ccc(Cl)cc3)cs2)c1C,i,-7.7,4.3,0.786,-31.6,x
CC1CN(C(=O)c2ccc(N3CCCCC3)c([N+](=O)[O-])c2)CC(C)O1 (configuration not stated),i,-1.5,-5.2,-0.141,-12.3,x
COc1ccccc1NC(=O)CCSc1nnnn1C,x,3.6,-1.4,x,-13.7,0.0744
CCOC(=O)CNC(=S)N1CCn2c(nc3ccccc32)C1,i,-1.6,-0.7,-0.404,-15.2,x
CC1CCC(C(C)C)C(OC(=O)Cn2c(-c3ccccc3)[n+](C)c3ccccc32)C1 (configuration not stated),i,-28.0,-7.8,-6.34*,12.2,0.0388*
Cc1ccc2[nH]cc(C(=O)CCl)c2c1,i,-38.6,-3.5,-4.2*,-3.3,0.0554*
CCCCOC(=O)C[N+](C)(C)CCOC1CC2CCC1(C)C2(C)C (configuration not stated),i,4.8,-7.7,x,-0.3,x
O=C(/C=C/c1ccncc1)c1ccc2c(c1)OCCO2,i,-38.1,-0.1,-2.73*,-37.5,0.0533*
N#CCCN/N=C(\Cc1nc2ccccc2[nH]1)c1ccccc1,i,-2.9,-4.2,-0.0477,-50.6,x
CC(=O)NCCNC(=O)[C@H](Cc1ccccc1)NC(=O)c1cccs1,x,4.6,-0.1,2.36*,-31.9,0.0777
Cc1ccc(-n2ncc(C(=O)Nc3cc(Cl)ccc3Cl)c2C2CCNCC2)cc1,i,-18.3,-3.0,-6.24*,15.3,0.0579*
Cc1cc(=O)oc2c(C(=O)/C=C\c3cccs3)c(O)ccc12,i,-8.9,-3.1,-5.71*,-63.5,0.05*
Cc1ccc(C)c(-n2c3nc(=O)[nH]c(=O)c-3cc3cc([N+](=O)[O-])ccc32)c1,i,17.6,-7.0,x,-76.5,0.0427*
Cc1ccc(C2C(C#N)=C(N)Oc3nc(-c4ccccc4)[nH]c32)o1 (configuration not stated),i,-0.6,-10.1,x,-17.2,u
CCOC(=O)C1=C(O)/C(=C/c2ccc(OCC(=O)O)c(OC)c2)SC1=Nc1ccc(OC)cc1,i,3.6,-0.2,x,-58.7,0.0809
Cc1cccn2c(=O)c3cc(C(=O)NCCN4CCOCC4)c(=N)n(CCc4ccccc4)c3nc12,x,-5.8,-5.3,-2.84*,i,0.0625*
COc1ccc(Nc2ncnc3scc(-c4ccc(OC)cc4)c23)cc1,i,-7.6,-3.8,-0.708,9.3,0.0661*
CC(=O)c1cc2c(cc1NC(=O)c1ccccc1C)OCO2,i,-0.7,1.2,-0.973,-85.1,x
CCSc1nc2ccccc2c(=O)n1CCc1ccc(OC)c(OC)c1,i,x,x,x,8.3,0.0819
COc1ccc(N2C(=O)CN(Cc3ccc(OC)c(OC)c3)C2=S)cc1,i,-5.3,-5.6,-0.0912,0.5,x
COc1ccc(CN2CCSCC2)cc1C,i,6.1,-7.3,3.33*,-43.1,0.0809
CN(C)CCNC(=O)/C(=C/c1ccc(-c2ccc(Cl)cc2Cl)o1)NC(=O)c1ccccc1,i,-34.7,1.9,x,-45.7,x
CCOc1cc(/C=N/NC(=O)CN2CCCCC2)ccc1OCc1cccc(Cl)c1,i,6.1,-6.0,-4.63*,27.8,u
O=C(NCC1CCCO1)C(c1cccs1)N(C(=O)Cn1nnc(-c2cccs2)n1)C1CCCC1 (configuration not stated),i,4.6,6.5,x,-1.4,x
